Experimental data: PubChem BioAssay AID504332 (National Center for Advancing Translational Sciences (NCATS), 2011)
In all, about 350,000 compounds went through this assay and about 31,000 (8.9%) were called active. Entries that show only a call come without a potency. Another 15% or so got no clear call; they are omitted. Calls come from the whole dose curve; as a rule, active = well fitted inhibition curve with a large enough effect; inconclusive = small, poorly fitted or top-dose-only effect; inactive = no such curve, though single readings can be large or run the other way. For the sample, actives were picked, then their nearest neighbours and some compounds at random.

Each compound was assayed against Histone-lysine N-methyltransferase EHMT2 (Homo sapiens) (UniProt Q96KQ7) (assay: qHTS Assay for Inhibitors of Histone Lysine Methyltransferase G9a). Conditions: G9a H3K9 monomethylation, AlphaScreen, 2 h; series mostly up to 59 µM.
Chain of Histone-lysine N-methyltransferase EHMT2 (Homo sapiens) (Q96KQ7 913-1193 limits assumed): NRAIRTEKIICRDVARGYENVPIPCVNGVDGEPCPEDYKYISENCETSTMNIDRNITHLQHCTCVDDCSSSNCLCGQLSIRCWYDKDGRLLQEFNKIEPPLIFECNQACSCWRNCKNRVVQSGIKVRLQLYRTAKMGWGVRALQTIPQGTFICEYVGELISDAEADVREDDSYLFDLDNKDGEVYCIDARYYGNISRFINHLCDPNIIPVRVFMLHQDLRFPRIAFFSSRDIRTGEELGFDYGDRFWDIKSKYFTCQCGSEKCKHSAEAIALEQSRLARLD
How it was run: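 Enzyme 20 nM + cpd, 15 min RT; add b-H3K9 pep 500 nM / SAM 20 uM; 2 h RT; anti-H3K9me1 Ab 0.5 ug/mL + SA donor / anti-rabbit acceptor beads 20 ug/mL each, 10 min; AlphaScreen read.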
Note: nearly all actives have a fitted effect of over 75% in size.
Potency is the fitted concentration of half-maximal effect.

SMILES | Potency | activity, negative = inhibition
CN1CCN(S(=O)(=O)c2ccc(NC(=S)NC(=O)C3CC3)cc2)CC1 | inactive | 
COc1ccccc1-n1cn[nH]c1=S |  | -42.9% [at 12.7 µM] (inactive)
CSc1ncc(C(=O)NCc2ccccc2Cl)c(C(F)(F)F)n1 | inactive | 
N#CC1(NC(=O)COc2ccc3oc4ccccc4c3c2)CCCCC1 | inactive | 
COc1ccccc1C(=O)CSc1cccc[n+]1[O-] | inactive | 
CC(=O)Nc1cccc(C(=O)OCC(=O)Nc2nnc(-c3ccccc3)o2)c1 | inactive | 
Cc1ccc(NS(=O)(=O)c2ccc(N/N=C/c3ccccc3OCC(=O)O)c([N+](=O)[O-])c2)c(C)c1 | inactive | 
COc1ccc(C(=O)Nc2nonc2-c2ccc(OC)c(OC)c2)cc1Cl | inactive | 
CCC(C)NC(=O)/C=C/c1ccc(S(=O)(=O)NCc2ccco2)cc1 (stereo not drawn) | inactive | 
CCOC(=O)C1=NN(c2ccc(Cl)cc2)/C(=C/C2=NCCc3cc(OC)c(OC)cc32)S1 | inactive | 
Cc1cc(O)ccc1-c1cnc2ccccc2n1 | 14.1 µM (active) | 
CCOC(=O)Cn1c(SC)nc2sc3c(c2c1=O)CC(C)(C)OC3 | inactive | 
Cc1cccc(C(=O)NNC(=O)c2cccc([N+](=O)[O-])c2)c1 | inactive | 
CCN1CCc2nc3sc(C(=O)Nc4ccccc4OC(F)(F)F)c(N)c3cc2C1 | 14.1 µM (active) | 
Cc1ccc(Cc2nnc(SCC(=O)Nc3ccccc3C)[nH]c2=O)cc1 | inactive | 
CCOC(=O)c1c(NC(C)=O)sc2c(O)c(Br)ccc12 | 1.58 µM (active) | 
Cc1oc2ncn(CC(C)C)c(=O)c2c1C(=O)N1CCN(c2ccccc2F)CC1 | inactive | 
Cc1ccc2nc(NC(=O)CSc3nc(=O)n(CCCN(C)C)c4c3CCC4)sc2c1 | 39.8 µM (active) | 
Cc1ccc(N=C2NC(=O)/C(=C/C=C/c3ccco3)S2)cc1C | 10 µM (active) | 
Cc1cccc(NC(=O)Cn2c(C(F)(F)F)nc3ccccc32)c1C | inactive | 
CCOc1ccc(NC(=O)c2cc(C)nc3ccccc23)cc1 |  | 7.25% [at 102 µM] (inactive)
Cc1ccc(-c2noc(CSc3nnc(-c4ccc(Cl)cc4)n3C)n2)cc1 | inactive | 
C=CCOc1c(CNn2cn[nH]c2=S)cccc1OC | 20 µM (active) | 
O=c1cc(N2CCN(Cc3ccccc3)CC2)c(-c2ccccc2)n[nH]1 | inactive | 
COC(=O)c1cc(Cl)c(NC(=O)c2ccco2)cc1OC | inactive | 
Cc1ccc(-n2c(=O)c3cccnc3n2CC(=O)Nc2ccccc2C(F)(F)F)cc1C | inactive | 
Cc1ccc(C2(C)NC(=O)N(CC(=O)Nc3ccccc3C(=O)N3CCCCC3)C2=O)cc1 (stereo not drawn) | inactive | 
CC(OC(=O)c1ccccc1NCCO)C(=O)Nc1ccnn1C(C)C (stereo not drawn) |  | -12.9% [at 12.7 µM] (inactive)
